A selection: hits, their analogues and other compounds. The true share with any hit is near 3.5%.
BoNT A protease: BoNT/A light chain protease inhibitors, primary screen, biochemical, flow cytometry, MLPCN library | Botulinum neurotoxin type A light chain protease (Clostridium botulinum A str. ATCC 3502) | inhibition, % at 10 µM | 360,000 compounds, 0.17% hits | multiplex microsphere protease substrate cleavage; further: plate controls were buffer without enzyme for full effect and enzyme alone for no effect
BoNT F protease: BoNT/F light chain protease inhibitors, primary screen, biochemical, flow cytometry, MLPCN library; inhibition, % at 10 µM; 360,000 compounds, 0.22% hits; Multiplex microsphere protease cleavage assay; Botulinum neurotoxin type F light chain protease (Clostridium botulinum); in the data active means inhibition above about 35%, passing the limit was not always enough; inconclusive means no clear call, values can overlap the other calls; further: plate controls were buffer without enzyme for full effect and enzyme alone for no effect
Bead autofluor: flagged as autofluorescent in microsphere protease counterscreen; compound autofluorescence counterscreen, microsphere flow cytometry; stronger effect = higher value; fluorescence intensity (no concentration beside the values); 360,000 compounds, 3.1% hits; AID 624483; in the data active means fluorescence intensity above about 16000; inconclusive means no clear call, values can overlap the other calls
Anthrax LF prot: Bacillus anthracis LF protease inhibitors, primary screen, biochemical, multiplex microsphere, MLPCN library | Lethal factor (Bacillus anthracis), P15917 | inhibition, % at 10 µM | 360,000 compounds, 0.12% hits | multiplex microsphere protease cleavage assay | AID 588501, 2011; further: plate controls were buffer without enzyme for full effect and enzyme alone for no effect
Vc quorum ag: inducers of Vibrio cholerae quorum light production without autoinducers, primary screen, BH1578 luxS cqsA deficient, single point. activation, % at 18.7 µM. 350,000 compounds, 0.16% hits. AID 588436, 2011. V. cholerae BH1578 lux reporter, luminescence, 6 h; in the data active means activation mostly above about 9.7%, no sharp cut-off; inconclusive means no clear call, values can overlap the other calls; inactive means mostly below about 3.7%
Starred values were filed as active, the others as inactive; i = inactive; ? = inconclusive; nt = not tested or not shown. Unless noted, no stated cut-off is given here; in the data, active means inhibition above about 30%; inconclusive means no clear call, values can overlap the other calls; inactive means below that.

SMILES	BoNT A protease	BoNT F protease	Bead autofluor	Anthrax LF prot	Vc quorum ag
Cc1ccc(Cl)c(OCC(=O)NCc2ccco2)c1	?	-3	21508*	-1	i
O=C1C2CCCN2C(=O)N1CCCN1CCN(c2ccc([N+](=O)[O-])cc2)CC1 (stereo not drawn)	-3	46*	3813	12	-1
CSC[C@H]1CN(Cc2cccnc2)C(=O)[C@@H]1CC(=O)Nc1ccc(Br)cc1	0	-5	3857	-4	-2
CCOC(=O)c1ccc(NC2c3ncccc3C(=O)N2Cc2ccc(F)cc2)cc1 (stereo not drawn)	-1	-2	24047*	-3	-2
CCOC(=O)c1sc2cccc(F)c2c1N	?	0	22763*	-7	i
Cc1ccc(-c2[nH]nc3c2C(c2cccnc2)C(C#N)=C(N)O3)cc1 (stereo not drawn)	?	0	23057*	-3	-1
CCCCOc1ccc(C2C(=O)N(C3CCCCC3)CC(=O)N2CC2CCCO2)cc1 (stereo not drawn)	0	0	11234	-1	0
CCC(C(=O)Nc1cnccn1)c1ccccc1 (stereo not drawn)	-2	-5	24267*	0	2
COc1ccc(C2SCC(=O)Nc3c2c(C)nn3-c2ccccc2)cc1OC (stereo not drawn)	-3	-6	23949*	-2	i
N#C/C(=C\c1cc(Cl)cc(Cl)c1O)C(=O)NC1CCCCC1	?	0	16628*	1	-1
S=c1[nH]nc(SCc2ccccc2)c2[nH]cnc12	0	6	2932	-3	-1
CCC(C)(C(=O)NC1CCCC1)N(Cc1ccco1)C(=O)Cc1cccs1 (stereo not drawn)	0	-13	4440	2	0
COc1ccc(N2C(=O)CC(Nc3ccc(C)cc3)C2=O)cc1 (stereo not drawn)	?	1	21164*	-5	-3
Cn1c(CS(=O)Cc2c(Cl)cccc2Cl)nnc1SCc1c(Cl)cccc1Cl (stereo not drawn)	-1	-1	16613*	-2	0
CN1CCN(/C=N/c2c(C#N)cnn2Cc2ccccc2)CC1	?	-3	20606*	-5	-2
O=C(CCN1C(=O)C2C3C=CC(C3)C2C1=O)NC1CCCc2ccccc21 (stereo not drawn)	0	-2	4713	-5	66*
COc1ccc(NC(=O)CN(C)C(=O)C2(c3ccccc3)CCCC2)cc1	0	-8	3942	-2	i
CCC(=O)N1CCc2cc(OC)c(OC)cc2C1COc1ccc(C(=O)OC)cc1 (stereo not drawn)	-2	-3	21370*	-1	0
COC(=O)c1ccc(OC(C)C(=O)c2ccc(C)cc2)cc1 (stereo not drawn)	0	2	2165	-1	-1
CCOC(=O)CC(NC(=O)c1cc2cccc(OC)c2oc1=O)c1ccc(OC)cc1 (stereo not drawn)	2	2	3626	5	2
Cc1nc(C)n(CC(=O)N2CCCC(C(=O)c3cccc4ccccc34)C2)n1 (stereo not drawn)	-6	-24	5429	-8	0
O=C(Nc1c2c(nn1-c1ccc(F)cc1)CS(=O)(=O)C2)C12CC3CC(CC(C3)C1)C2	?	-3	24380*	-2	-2
Clc1ccc(OCCOCCNCc2ccccc2)cc1Cl	-2	?	4363	11	-1
CCOC(=O)C1(Cc2cccc(F)c2)CCN(C(=O)c2ccoc2C)CC1	0	-4	4659	3	-2
COc1cc(CN2CCC(n3nccc3NC(=O)C3CC3)CC2)cc(OC)c1	1	8	5923	0	0
SMILES	BoNT A protease	BoNT F protease	Bead autofluor	Anthrax LF prot	Vc quorum ag
Cc1cc(N2CCOCC2)nc2ccc(NC(=O)CCC(=O)N3CCCCC3)cc12	-1	-2	23643*	-3	-1
COC(=O)c1ccccc1NC(=O)CSc1nnc(Cc2ccc(Cl)cc2)o1	6	11	19277*	-23	12
CCN(CC)S(=O)(=O)c1cccc(NC(=O)C2SC(=Nc3ccc(C)cc3C)C(C(=O)NCC3CCCO3)=C2N)c1 (stereo not drawn)	0	-5	23589*	-1	i
CC(C)(C)c1cc(C(=O)NCCN2CCCC2)cc(C(C)(C)C)c1	0	-5	2747	1	i
Cc1ccc2c(c1)N(Cc1ccccn1)C(=O)C(C)O2 (stereo not drawn)	-4	-5	24586*	-2	-1
CCOC(=O)c1cc(C(=O)NCc2ccc(Cl)cc2Cl)nn1C	0	-2	2345	-2	0
CC(C)NC(=O)COC(=O)c1ccc(NS(=O)(=O)c2ccc3c(c2)OCCO3)cc1	0	3	4556	-1	-1
COc1ccc(C(=O)N(CC2CCCO2)C(C(=O)NC2CCCC2)c2ccc(Cl)cc2)cc1OC (stereo not drawn)	3	7	21196*	2	6
